# Test results reported in PubChem BioAssay AID1159580 (chemical genetic matrix, 2015).
# The whole screen tested about 5,500 compounds, of which about 2,000 (36%) were called active. Not shown: some 18% with an inconclusive outcome. This is one part of the list. Unmarked numbers belong to inactive results. Cut-off read from the data, not from the text of the source: active = normalized growth mostly below about 0.91 (no sharp cut-off); inconclusive = no clear call, values can overlap the other calls; inactive = mostly above about 0.92.
# Assay: chemical genetic growth profiling, strain panel (AID 1159580);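 note: tested at 20 µM; growth read once vehicle control cultures reached saturation at 30 °C; 1 = growth at the plate median or of vehicle wells; lower values mean less growth of the strain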
# Conditions: growth OD
structure (smiles),measurement,setting,value
C=C[C@@](C)(O)CCC1C(=C)CCC2[C@@](C)(CO)CCC[C@]12C (some centres undefined),normalized growth,"S. cerevisiae deletion strains, locus YJR066W, strain TOR1, stronger effect = lower value",0.868
same,normalized growth,"S. cerevisiae deletion strains, locus YJR075W, strain HOC1, stronger effect = lower value",1.05
same,normalized growth,"S. cerevisiae deletion strains, locus YKL009W, strain mrt4, stronger effect = lower value",0.776 (active)
same,normalized growth,"S. cerevisiae deletion strains, locus YKL068W, stronger effect = lower value",1.02
same,normalized growth,"S. cerevisiae deletion strains, locus YKL085W, strain MDH1 (second series), stronger effect = lower value",0.994
same,normalized growth,"S. cerevisiae deletion strains, locus YKL085W, strain MDH1, stronger effect = lower value",0.994
same,normalized growth,"S. cerevisiae deletion strains, locus YKL160W, strain elf1, stronger effect = lower value",0.966
same,normalized growth,"S. cerevisiae deletion strains, locus YKL190W, strain CNB1, stronger effect = lower value",1.06
same,normalized growth,"S. cerevisiae deletion strains, locus YKR001C, strain vps1, stronger effect = lower value",1
same,normalized growth,"S. cerevisiae deletion strains, locus YKR026C, strain gcn3, stronger effect = lower value",1.08
same,normalized growth,"S. cerevisiae deletion strains, locus YKR091W, strain srl3, stronger effect = lower value",1.07
same,normalized growth,"S. cerevisiae deletion strains, locus YLL001W, strain dnm1, stronger effect = lower value",0.935
same,normalized growth,"S. cerevisiae deletion strains, locus YLL026W, stronger effect = lower value",1.03
same,normalized growth,"S. cerevisiae deletion strains, locus YLL041C, strain sdh2, stronger effect = lower value",1.08 [resistant] (active)
same,normalized growth,"S. cerevisiae deletion strains, locus YLR027C, strain aat2, stronger effect = lower value",0.997
same,normalized growth,"S. cerevisiae deletion strains, locus YLR039C, strain RIC1, stronger effect = lower value",0.868
same,normalized growth,"S. cerevisiae deletion strains, locus YLR058C, strain SHM2, stronger effect = lower value",1
same,normalized growth,"S. cerevisiae deletion strains, locus YLR102C, strain apc9, stronger effect = lower value",1.05
same,normalized growth,"S. cerevisiae deletion strains, locus YLR113W, strain HOG1, stronger effect = lower value",0.891
same,normalized growth,"S. cerevisiae deletion strains, locus YLR221C, strain rsa3, stronger effect = lower value",0.982
same,normalized growth,"S. cerevisiae deletion strains, locus YLR258W, strain gsy2, stronger effect = lower value",1
same,normalized growth,"S. cerevisiae deletion strains, locus YLR262C, strain YPT6 (second series), stronger effect = lower value",0.733 (active)
same,normalized growth,"S. cerevisiae deletion strains, locus YLR268W, strain sec22, stronger effect = lower value",0.959
same,normalized growth,"S. cerevisiae deletion strains, locus YLR320W, strain mms22, stronger effect = lower value",0.98
same,normalized growth,"S. cerevisiae deletion strains, locus YLR330W, strain CHS5, stronger effect = lower value",1.05
same,normalized growth,"S. cerevisiae deletion strains, locus YLR342W, strain FKS1 (second series), stronger effect = lower value",0.883
same,normalized growth,"S. cerevisiae deletion strains, locus YLR342W, strain FKS1, stronger effect = lower value",0.999
same,normalized growth,"S. cerevisiae deletion strains, locus YLR357W, strain rsc2, stronger effect = lower value",1.16 [resistant] (active)
same,normalized growth,"S. cerevisiae deletion strains, locus YLR370C, strain arc18, stronger effect = lower value",1.04
same,normalized growth,"S. cerevisiae deletion strains, locus YLR371W, strain rom2, stronger effect = lower value",1.12 [resistant] (active)
same,normalized growth,"S. cerevisiae deletion strains, locus YLR384C, strain iki3, stronger effect = lower value",1.09 [resistant] (active)
same,normalized growth,"S. cerevisiae deletion strains, locus YLR418C, strain cdc73, stronger effect = lower value",1.07
same,normalized growth,"S. cerevisiae deletion strains, locus YML016C, strain PPZ1, stronger effect = lower value",1.04
same,normalized growth,"S. cerevisiae deletion strains, locus YML032C, strain rad52, stronger effect = lower value",0.912
same,normalized growth,"S. cerevisiae deletion strains, locus YML120C, strain ndi1, stronger effect = lower value",0.974
same,normalized growth,"S. cerevisiae deletion strains, locus YML124C, strain tub3, stronger effect = lower value",1.04
same,normalized growth,"S. cerevisiae deletion strains, locus YMR058W, strain fet3, stronger effect = lower value",0.992
same,normalized growth,"S. cerevisiae deletion strains, locus YMR078C, strain ctf18, stronger effect = lower value",1.05
same,normalized growth,"S. cerevisiae deletion strains, locus YMR125W, strain sto1, stronger effect = lower value",1.13 [resistant] (active)
same,normalized growth,"S. cerevisiae deletion strains, locus YMR129W, stronger effect = lower value",1.06
same,normalized growth,"S. cerevisiae deletion strains, locus YMR205C, strain PFK2, stronger effect = lower value",0.969
same,normalized growth,"S. cerevisiae deletion strains, locus YMR223W, strain ubp8, stronger effect = lower value",0.995
same,normalized growth,"S. cerevisiae deletion strains, locus YMR231W, strain pep5, stronger effect = lower value",1.05
same,normalized growth,"S. cerevisiae deletion strains, locus YMR263W, strain SAP30, stronger effect = lower value",1.07
same,normalized growth,"S. cerevisiae deletion strains, locus YMR307W, strain GAS1, stronger effect = lower value",0.91
same,normalized growth,"S. cerevisiae deletion strains, locus YNL067W, strain RPL9B, stronger effect = lower value",0.979
same,normalized growth,"S. cerevisiae deletion strains, locus YNL071W, strain lat1, stronger effect = lower value",1
same,normalized growth,"S. cerevisiae deletion strains, locus YNL153C, strain GIM3, stronger effect = lower value",0.971
same,normalized growth,"S. cerevisiae deletion strains, locus YNL183C, strain NPR1, stronger effect = lower value",0.842
same,normalized growth,"S. cerevisiae deletion strains, locus YNL209W, strain ssb2, stronger effect = lower value",0.984
same,normalized growth,"S. cerevisiae deletion strains, locus YNL233W, strain BNI4, stronger effect = lower value",1.07
same,normalized growth,"S. cerevisiae deletion strains, locus YNL248C, strain rpa49, stronger effect = lower value",0.983
same,normalized growth,"S. cerevisiae deletion strains, locus YNL250W, strain rad50, stronger effect = lower value",0.995
same,normalized growth,"S. cerevisiae deletion strains, locus YNL271C, strain bni1, stronger effect = lower value",1
same,normalized growth,"S. cerevisiae deletion strains, locus YNL298W, strain CLA4, stronger effect = lower value",0.88 (active)
same,normalized growth,"S. cerevisiae deletion strains, locus YNL307C, strain MCK1, stronger effect = lower value",1.03
same,normalized growth,"S. cerevisiae deletion strains, locus YNL322C, strain KRE1 (second series), stronger effect = lower value",0.933
same,normalized growth,"S. cerevisiae deletion strains, locus YNR049C, strain mso1, stronger effect = lower value",1.06
same,normalized growth,"S. cerevisiae deletion strains, locus YNR052C, strain pop2, stronger effect = lower value",0.929
same,normalized growth,"S. cerevisiae deletion strains, locus YOL006C, strain TOP1, stronger effect = lower value",0.948
same,normalized growth,"S. cerevisiae deletion strains, locus YOL012C, strain htz1",1.69
same,normalized growth,"S. cerevisiae deletion strains, locus YOL147C, strain pex11, stronger effect = lower value",1.04
same,normalized growth,"S. cerevisiae deletion strains, locus YOR001W, strain rrp6, stronger effect = lower value",0.986
same,normalized growth,"S. cerevisiae deletion strains, locus YOR061W, strain CKA2, stronger effect = lower value",0.955
same,normalized growth,"S. cerevisiae deletion strains, locus YOR069W, strain VPS5, stronger effect = lower value",1.02
same,normalized growth,"S. cerevisiae deletion strains, locus YOR070C, strain gyp1, stronger effect = lower value",0.982
same,normalized growth,"S. cerevisiae deletion strains, locus YOR080W, strain dia2, stronger effect = lower value",1.01
same,normalized growth,"S. cerevisiae deletion strains, locus YOR083W, strain WHI5, stronger effect = lower value",0.939
same,normalized growth,"S. cerevisiae deletion strains, locus YOR106W, strain vam3, stronger effect = lower value",0.933
same,normalized growth,"S. cerevisiae deletion strains, locus YOR136W, strain idh2, stronger effect = lower value",1.01
same,normalized growth,"S. cerevisiae deletion strains, locus YOR144C, strain elg1, stronger effect = lower value",0.989
same,normalized growth,"S. cerevisiae deletion strains, locus YOR184W, strain ser1, stronger effect = lower value",0.679 (active)
same,normalized growth,"S. cerevisiae deletion strains, locus YOR231W, strain MKK1, stronger effect = lower value",0.85 (active)
same,normalized growth,"S. cerevisiae deletion strains, locus YOR265W, strain rbl2, stronger effect = lower value",1.03
same,normalized growth,"S. cerevisiae deletion strains, locus YOR270C, strain vph1, stronger effect = lower value",0.839
same,normalized growth,"S. cerevisiae deletion strains, locus YOR290C, strain snf2, stronger effect = lower value",0.916
same,normalized growth,"S. cerevisiae deletion strains, locus YOR316C, strain cot1, stronger effect = lower value",1.06
same,normalized growth,"S. cerevisiae deletion strains, locus YPL051W, strain arl3, stronger effect = lower value",0.935
same,normalized growth,"S. cerevisiae deletion strains, locus YPL078C, strain atp4, stronger effect = lower value",0.939
same,normalized growth,"S. cerevisiae deletion strains, locus YPL106C, strain sse1, stronger effect = lower value",1.22 [resistant] (active)
same,normalized growth,"S. cerevisiae deletion strains, locus YPL240C, strain hsp82, stronger effect = lower value",1.06
same,normalized growth,"S. cerevisiae deletion strains, locus YPL241C, strain CIN2, stronger effect = lower value",1.07 [resistant] (active)
same,normalized growth,"S. cerevisiae deletion strains, locus YPL256C, strain CLN2, stronger effect = lower value",0.915
same,normalized growth,"S. cerevisiae deletion strains, locus YPR119W, strain clb2, stronger effect = lower value",1.07 [resistant] (active)
same,normalized growth,"S. cerevisiae deletion strains, locus YPR141C, strain kar3, stronger effect = lower value",1.07
same,normalized growth,"S. cerevisiae deletion strains, locus YPR163C, strain tif3, stronger effect = lower value",0.977
same,normalized growth,"S. cerevisiae deletion strains, locus YPR167C, strain met16, stronger effect = lower value",1.01
same,normalized growth,"S. cerevisiae deletion strains, strain wtn01, stronger effect = lower value",0.945
same,normalized growth,"S. cerevisiae strains, strain wild type, stronger effect = lower value",1
